Among the data in PubChem BioAssay AID488969 (Vanderbilt High Throughput Screening Facility, 2010) are z-score values, retold here.

Each structure is given as a SMILES string. Over roughly 110,000 compounds, “z-score” has its median near -0.1; the highest 2% begin near 2. The sample as a whole holds a higher share of the highest values than the screen did. Calls of active or inactive are those of the source.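 Rule for the calls: active = z-score in the third read window above 3 or below -3; inactive = the rest.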

The target in the assay is Metabotropic glutamate receptor 8 (Rattus norvegicus) (UniProt P70579). The assay can be described thus: rat mGluR8 modulators via GIRK flux, primary screen, cell-based, thallium flux, HTS (AID 488969). The following applies: HEK293 rat mGluR8, GIRK (G protein-gated inwardly rectifying potassium channel) thallium flux, FluoZin2; at 10 µM; stronger effect = higher value; submaximal glutamate (EC20) added with thallium.
Metabotropic glutamate receptor 8 (Rattus norvegicus), sequence (P70579 whole entry, looked up): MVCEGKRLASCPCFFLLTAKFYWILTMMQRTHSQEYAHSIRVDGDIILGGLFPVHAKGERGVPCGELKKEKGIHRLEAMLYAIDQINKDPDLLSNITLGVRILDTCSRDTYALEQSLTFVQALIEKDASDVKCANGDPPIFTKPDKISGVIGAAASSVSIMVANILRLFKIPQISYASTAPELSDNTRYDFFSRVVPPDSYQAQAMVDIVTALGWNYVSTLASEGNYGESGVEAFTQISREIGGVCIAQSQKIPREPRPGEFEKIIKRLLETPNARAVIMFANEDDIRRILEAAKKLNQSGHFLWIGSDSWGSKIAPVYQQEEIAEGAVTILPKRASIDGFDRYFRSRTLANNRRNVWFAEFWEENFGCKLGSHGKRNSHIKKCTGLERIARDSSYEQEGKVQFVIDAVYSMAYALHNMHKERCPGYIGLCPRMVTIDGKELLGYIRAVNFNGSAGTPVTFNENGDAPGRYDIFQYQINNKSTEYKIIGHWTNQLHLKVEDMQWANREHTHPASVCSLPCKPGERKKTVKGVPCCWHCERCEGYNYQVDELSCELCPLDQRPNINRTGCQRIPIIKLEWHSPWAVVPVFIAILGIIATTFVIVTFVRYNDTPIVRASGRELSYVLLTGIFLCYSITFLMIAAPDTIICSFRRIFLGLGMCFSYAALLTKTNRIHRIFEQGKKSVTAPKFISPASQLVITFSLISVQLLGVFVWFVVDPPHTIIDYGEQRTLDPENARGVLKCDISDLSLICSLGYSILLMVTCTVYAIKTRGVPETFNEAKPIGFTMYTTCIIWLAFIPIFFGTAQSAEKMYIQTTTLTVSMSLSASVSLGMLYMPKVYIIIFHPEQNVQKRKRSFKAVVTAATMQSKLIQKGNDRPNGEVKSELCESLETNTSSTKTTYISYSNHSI
Turning to `Cc1cc(C)nc(NS(=O)(=O)c2ccc(NC(=O)CN3C(=O)c4ccccc4C3=O)cc2)n1`, the z-score turned out to be 0.113.

As for `Cc1conc1NC(c1cccs1)c1ccc2cccnc2c1O` (stereo not drawn), the z-score was 3.41 (active).

The compound `COc1cc2c(cc1Cl)/C(=C\CCN(C)C)c1ccccc1S2` showed a z-score of -0.852.

Turning to `O=C(CSC(=S)N1CCOCC1)Nc1nc(=O)c2ccccc2s1`, the z-score is 0.0572.

For `Cc1cc(C2=NNC(=NCc3ccccc3)SC2)c(C)n1-c1c(C)n(C)n(-c2ccccc2)c1=O`, the z-score was -0.278.

Turning to `COC(=O)NC(=S)Nc1ccc(Oc2ccc(Cl)cc2Cl)c(Cl)c1`, the z-score was 3.69 (active).

Take `C=CCNC(=S)Nc1ccc2nc(C)c(C)nc2c1`: the z-score came to 0.0978.

In the case of `Cc1cc(C)nc(N2CCCC(C(=O)NCC(c3ccccc3)c3ccccc3)C2)n1` (stereo not drawn), the z-score is 0.0177.

`CO/N=C/c1ccc(N2CCN(C(=O)c3cccc(C(F)(F)F)c3)CC2)c([N+](=O)[O-])c1`: the z-score is -0.0941.

`CCN(CC)S(=O)(=O)c1cccc(C(=O)N[C@H](C(=O)Nc2nc3ccccc3s2)C(C)C)c1` showed a z-score of 0.326.

Compound `CC1=NN(c2ccccc2)C(=O)C1C(=O)c1ccccc1` (stereo not drawn) gave a z-score of -0.168.

`O=C(CNC1CCCCCC1)Nc1ccc(N2CCCC2)cc1` registered a z-score of 2.66.

With `CC(C1CC1)N(C(=O)NC1CCS(=O)(=O)C1)c1ccccc1` (stereo not drawn), the z-score is -0.27.

For the compound `Cc1cccc(-n2c(-c3csc(C(C)C)c3)n[nH]c2=S)c1`, the z-score was 2.87.

For the compound `Cc1cccc(NC(=S)NC(=O)/C=C/c2ccco2)n1`, the z-score was 0.626.

On to `O=C(c1sc2cc(F)ccc2c1Cl)N1CCN(c2cccc(Cl)c2)CC1`, for which the z-score was -0.403.

`COc1ccc(NC(=O)CSc2nnc(Cc3cccn3C)n2-c2ccc(C)cc2)cc1OC` came in with a z-score of 2.03.

`Cc1cccc(NS(=O)(=O)c2ccc3c(c2)OCCO3)c1` registered a z-score of 2.76.

Turning to `Cc1ccc(N2C(=O)c3n[nH]c(C)c3C2c2ccccn2)cc1` (stereo not drawn), the z-score was -0.326.

In the case of `COn1c(SC(C)C)nc2ccccc2c1=O`, the z-score was -0.948.

With `CCOc1ccc(NC(=O)CCCN2C(=S)NC(C)(C)CC2C)cc1` (stereo not drawn), the z-score was -0.466.

In turn, `CN(C)C(=O)COc1ccc2ccc(=O)oc2c1` had a z-score of -0.168.

Regarding `COc1ncnc2c1sc1nc(-c3ccccc3)c3c(c12)CCCC3`, the z-score was -0.0945.

For `Cc1cc(NC(=O)CSc2nc3ccccc3c(=O)n2Cc2ccccc2)no1`, the z-score was 4.05 (active).

As to `COc1ccc(NS(=O)(=O)c2ccc(NC(=O)c3ccc(N(C)S(C)(=O)=O)cc3)cc2)c(OC)c1`, the z-score is -0.141.

`Cc1ccc(N=C(NO)c2nonc2N)cc1` registered a z-score of -1.5.

Take `O=C(CSc1ccc(Cl)cc1)N1CCN(c2ncc(C(F)(F)F)cc2Cl)CC1`: the z-score was found to be -0.0561.

As for `O=C(COc1ccccc1)Nc1nccs1`, the z-score is 1.35.

`O=S(=O)(c1ccccc1Cl)N1CCCC(c2nc(-c3cccnc3)no2)C1` (stereo not drawn) displayed a z-score of 2.62.

Regarding `C/C(=N/NC(=O)c1ccc2c(c1)OCO2)c1cccc(NC(=O)C(C)(C)C)c1`, the z-score was -0.191.

Turning to `Cn1c(N2CCC(C(N)=O)CC2)nc2c1c(=O)n(Cc1ccc(Cl)cc1)c(=O)n2C`, the z-score was -0.154.

With `Cc1ccc(NC(=O)/C(C#N)=C/c2cc(C)n(-c3ccc(N4CCOCC4)c([N+](=O)[O-])c3)c2C)c(C)c1`, the z-score is -0.136.

Take `O=C(N/N=C/C=C/c1ccc2c(c1)OCO2)c1ccc([N+](=O)[O-])cc1`: the z-score is 0.0517.

The compound `CCOc1ccc(C(F)(F)F)cc1NC(=O)COc1ccc(C(F)(F)F)cc1[N+](=O)[O-]` had a z-score of -0.107.

Consider `CCn1c(-c2csc3c2CCCC3)n[nH]c1=S`, for which the z-score is -0.181.

`c1ccc(-c2noc(CSc3nnnn3-c3ccccc3)n2)cc1` came in with a z-score of 2.18.

Take `CN(C)CCNc1oc(COc2ccc(Cl)cc2)nc1C#N`: the z-score was 1.5.

With `CC(C)OCCCNC(=O)c1cc2c(=O)n(C)c3ccccc3c2n1C`, the z-score amounted to -0.527.

For the compound `CC(C)c1ccc(-c2noc(C3CCCN(S(C)(=O)=O)C3)n2)cc1` (stereo not drawn), the z-score is 5.82 (active).

With `Nc1ncnc(Nc2ccc(F)cc2)n1`, the z-score stood at 0.0495.

Take `COCC(=O)NC1CCN(C(=O)Nc2ccc(Br)cc2)CC1`: the z-score is -0.036.

As for `CC1CCN(c2oc(-c3cccc4ccccc34)nc2C#N)CC1`, the z-score was found to be 0.305.

In the case of `CCn1nc(C(=O)OCC(=O)c2ccc3c(c2)OCCO3)c2ccccc2c1=O`, the z-score is -0.721.

`O=C(Cn1cc(/C=N/O)c2ccccc21)N1CCOCC1` gave a z-score of -0.312.

Regarding `N/C(=N\c1nc2c(c(=O)[nH]1)CCC2)Nc1ccccc1`, the z-score is 0.214.

Consider `CCCN1CCC(NC(=O)Nc2ccc(F)cc2F)CC1`, for which the z-score came out at 2.81.

Regarding `O=C(Nc1ccc(F)cc1F)c1ccc(-n2cncn2)nc1`, the z-score was -0.0309.

For `CC(=O)Nc1ccc(N(C(=O)Cc2c[nH]c3ccccc23)C(C(=O)NC2CCCCC2)c2ccco2)cc1` (stereo not drawn), the z-score is 1.17.

For the compound `NC(=S)N=Nc1c(O)n(Cc2ccccc2)c2ccccc12`, the z-score was found to be 0.17.

Take `COc1ccc(OC)c(Nc2ncnc3c2cnn3-c2ccccc2)c1`: the z-score was -0.143.

For `Cc1ccsc1/C=N/NC(=O)c1cccs1`, the z-score amounted to 0.356.

Compound `O=S(=O)(Nc1ccc(N2CCCCC2)cc1)c1cccs1` yielded a z-score of -0.488.

Regarding `CCc1ccc(/C=C/C(=O)c2ccc(N3CCOCC3)cc2)cc1`, the z-score is 0.286.

In the case of `CN(C)CCC1Sc2ccccc2Oc2ccccc21` (stereo not drawn), the z-score is 1.77.

As for `CCN(CC)c1ccc(NC(=O)c2cccnc2)cc1`, the z-score is -0.663.

For the compound `Cc1ccc(-c2cc(C(=O)Nc3cc(C)on3)c3ccccc3n2)cc1`, the z-score is -0.321.

Consider `CC(C)c1nc2ccccn2c1NC1CCCCC1`, for which the z-score is 0.45.

On to `CCN1CCN(CCCCSc2ccccc2)CC1`, for which the z-score was -0.152.
